This note sets out measurements from ChEMBL document CHEMBL3988442, “University of Dundee, Small-Polar-MMV Screening Library” (2021).

For some of these results: Results with a measured potency or affinity are listed apart.

Holding throughout (parameters): scale not given: direction of the effect not stated beside the values
Experiment [1] addresses Protein translocase subunit SecA (Escherichia coli (strain K12)) (UniProt P10408). Put plainly: Assay to Identify E. coli SecA ATPase Inhibitors. The experiment is classed as functional. The note with it: 30 µM.
The target of experiment [2] is T1, Ubiquitin-activating enzyme e1, putative (Leishmania donovani (strain BPK282A1)) (UniProt E9BSI1).
T1 sequence (whole entry): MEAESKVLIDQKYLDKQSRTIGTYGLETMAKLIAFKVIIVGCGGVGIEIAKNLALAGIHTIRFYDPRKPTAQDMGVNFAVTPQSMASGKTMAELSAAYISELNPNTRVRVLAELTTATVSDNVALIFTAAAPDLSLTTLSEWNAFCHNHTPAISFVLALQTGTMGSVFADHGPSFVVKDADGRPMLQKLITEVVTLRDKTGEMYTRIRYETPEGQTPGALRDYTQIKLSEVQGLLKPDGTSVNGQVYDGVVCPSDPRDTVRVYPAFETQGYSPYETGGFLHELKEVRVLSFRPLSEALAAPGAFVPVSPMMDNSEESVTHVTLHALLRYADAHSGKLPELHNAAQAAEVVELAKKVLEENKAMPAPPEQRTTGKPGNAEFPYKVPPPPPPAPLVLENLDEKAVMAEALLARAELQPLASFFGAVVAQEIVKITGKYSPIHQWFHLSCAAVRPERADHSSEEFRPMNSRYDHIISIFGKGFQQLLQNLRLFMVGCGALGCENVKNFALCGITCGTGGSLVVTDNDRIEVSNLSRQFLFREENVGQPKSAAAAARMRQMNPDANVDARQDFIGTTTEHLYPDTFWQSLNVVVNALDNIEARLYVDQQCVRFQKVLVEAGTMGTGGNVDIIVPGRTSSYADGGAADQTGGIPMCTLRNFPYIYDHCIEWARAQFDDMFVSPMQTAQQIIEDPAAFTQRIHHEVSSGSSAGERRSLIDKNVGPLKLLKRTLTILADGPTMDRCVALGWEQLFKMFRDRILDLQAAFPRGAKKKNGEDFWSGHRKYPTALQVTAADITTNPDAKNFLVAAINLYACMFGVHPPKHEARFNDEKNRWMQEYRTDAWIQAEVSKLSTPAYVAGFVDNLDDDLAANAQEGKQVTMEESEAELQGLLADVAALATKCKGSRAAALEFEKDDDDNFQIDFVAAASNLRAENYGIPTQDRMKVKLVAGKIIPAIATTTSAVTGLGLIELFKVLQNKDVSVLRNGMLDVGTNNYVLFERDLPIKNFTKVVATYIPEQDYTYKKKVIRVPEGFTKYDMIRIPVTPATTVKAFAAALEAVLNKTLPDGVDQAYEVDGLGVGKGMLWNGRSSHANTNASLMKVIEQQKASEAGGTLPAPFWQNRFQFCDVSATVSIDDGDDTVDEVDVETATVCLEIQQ
Put plainly: Leishmania donovani Ubiquitin Activating Enzyme (LdE1). The note with it: 30 µM. The experiment is classed as functional.

In experiment [3] the target is AMP-activated protein kinase, AMPK (Homo sapiens) (UniProt P54646+O43741+P54619+Q9UGJ0+Q9Y478+Q13131+Q9UGI9). The experiment in a line: AMP-dependent Kinase enzyme assay. An in vitro enzyme assay that detects ADP turnover that is directly proportional to AMPK activity. This uses naive AMPK that is activated during the assay with MK-8722. The experiment is classed as functional. The note with it: 30 µM.

Experiment [4] concerns the target Sialic acid-binding Ig-like lectin 9 (Homo sapiens) (UniProt Q9Y336). The experiment in a line: Hs-Siglec9 ALPHAscreen SOP 20170721. The note with it: 10 µM.
Another experiment concerns Trypanosoma cruzi. Put plainly: Trypanosoma cruzi phosphomannomutase and mannose-1-phosphate guanylyltransferase assay. Format: functional. The following applies: 10 µM.
In experiment [5] the target is T2, Arginase-2, mitochondrial (Homo sapiens) (UniProt P78540).
T2 sequence (whole entry): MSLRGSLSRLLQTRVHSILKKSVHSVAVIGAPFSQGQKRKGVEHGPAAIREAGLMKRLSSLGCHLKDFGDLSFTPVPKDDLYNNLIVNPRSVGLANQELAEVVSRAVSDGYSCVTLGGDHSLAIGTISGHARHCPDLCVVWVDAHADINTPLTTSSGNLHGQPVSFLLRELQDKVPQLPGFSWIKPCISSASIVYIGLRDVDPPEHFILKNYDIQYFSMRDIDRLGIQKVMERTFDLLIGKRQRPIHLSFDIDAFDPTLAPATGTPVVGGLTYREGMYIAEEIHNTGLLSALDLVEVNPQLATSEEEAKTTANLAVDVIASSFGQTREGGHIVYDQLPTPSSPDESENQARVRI
The experiment in a line: in vitro enzyme assay to detect the production of urea directly proportional to the activity of Arginase II. Further: in the data most compounds retested in dose-response had high values. Format: functional. The note with it: 33.3 µM.

Experiment [6] concerns the target T3, Proteasome subunit beta (Trypanosoma cruzi) (UniProt O96673).
T3 sequence (whole entry): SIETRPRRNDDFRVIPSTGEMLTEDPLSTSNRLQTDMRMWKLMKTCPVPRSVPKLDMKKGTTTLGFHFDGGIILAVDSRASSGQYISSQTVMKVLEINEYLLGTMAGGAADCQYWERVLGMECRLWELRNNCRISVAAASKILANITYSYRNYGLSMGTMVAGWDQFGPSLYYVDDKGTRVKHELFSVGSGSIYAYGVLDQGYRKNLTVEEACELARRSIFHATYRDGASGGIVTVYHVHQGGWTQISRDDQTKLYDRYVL
Put plainly: Trypanosoma cruzi proteasome chymotrypsin-like activity (TcProtChymo) assay. Further: in the data most compounds retested in dose-response had high values. The following applies: 9.37 µM. Format: functional.

The species named for a further experiment is Homo sapiens. The experiment in a line: To identify inhibition of the IFN signalling (Jak-Stat) pathway via expression of an eGFP reporter gene under the control of an IFN-stimulated response element (ISRE) containing MxA promoter. The experiment is classed as functional. The note with it: 30 µM.
For experiment [7], the target named is T4, Tyrosyl-tRNA synthetase, putative (Trypanosoma cruzi (strain CL Brener)) (UniProt Q4DSP6).
T4 sequence (whole entry): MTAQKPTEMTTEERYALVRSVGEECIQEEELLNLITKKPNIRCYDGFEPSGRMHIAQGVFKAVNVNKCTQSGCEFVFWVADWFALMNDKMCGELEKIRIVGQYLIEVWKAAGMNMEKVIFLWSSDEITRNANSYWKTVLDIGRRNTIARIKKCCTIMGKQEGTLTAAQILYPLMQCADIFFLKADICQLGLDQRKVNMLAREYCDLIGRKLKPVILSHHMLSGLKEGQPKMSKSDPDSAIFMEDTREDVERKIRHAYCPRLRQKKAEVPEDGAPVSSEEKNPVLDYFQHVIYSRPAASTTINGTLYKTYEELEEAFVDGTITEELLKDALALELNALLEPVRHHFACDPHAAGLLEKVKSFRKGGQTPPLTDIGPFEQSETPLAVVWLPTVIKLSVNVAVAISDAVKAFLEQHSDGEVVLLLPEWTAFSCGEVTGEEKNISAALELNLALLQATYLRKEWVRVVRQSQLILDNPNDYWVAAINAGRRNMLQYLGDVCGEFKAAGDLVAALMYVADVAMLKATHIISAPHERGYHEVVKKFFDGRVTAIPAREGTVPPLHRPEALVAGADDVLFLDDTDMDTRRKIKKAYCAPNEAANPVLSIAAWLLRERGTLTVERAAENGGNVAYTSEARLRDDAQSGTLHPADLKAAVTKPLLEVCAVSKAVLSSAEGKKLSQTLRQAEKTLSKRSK
Put plainly: Trypanosoma cruzi tyrosyl tRNA synthetase (TcYRS) _High Tyrosine SOP. Further: in the data most compounds retested in dose-response had high values. The experiment is classed as functional. The note with it: 30 µM.

The target of experiment [8] is T4, Tyrosyl-tRNA synthetase, putative (Trypanosoma cruzi (strain CL Brener)). Put plainly: Trypanosoma cruzi tyrosyl tRNA synthetase (TcYRS) SOP. The experiment is classed as functional. The following applies: 30 µM.
The target of experiment [9] is Chromo domain-containing protein 1 (Saccharomyces cerevisiae (strain ATCC 204508 / S288c) (Baker's yeast)) (UniProt P32657). Put plainly: ScCHD-1 Enzyme Inhibition Assay. Further: in the data most compounds retested in dose-response had high values. Format: functional. The note with it: 30 µM.
Sequence of Chromo domain-containing protein 1 (Saccharomyces cerevisiae (strain ATCC 204508 / S288c) (Baker's yeast)) (P32657 whole entry, the tested form may be a part): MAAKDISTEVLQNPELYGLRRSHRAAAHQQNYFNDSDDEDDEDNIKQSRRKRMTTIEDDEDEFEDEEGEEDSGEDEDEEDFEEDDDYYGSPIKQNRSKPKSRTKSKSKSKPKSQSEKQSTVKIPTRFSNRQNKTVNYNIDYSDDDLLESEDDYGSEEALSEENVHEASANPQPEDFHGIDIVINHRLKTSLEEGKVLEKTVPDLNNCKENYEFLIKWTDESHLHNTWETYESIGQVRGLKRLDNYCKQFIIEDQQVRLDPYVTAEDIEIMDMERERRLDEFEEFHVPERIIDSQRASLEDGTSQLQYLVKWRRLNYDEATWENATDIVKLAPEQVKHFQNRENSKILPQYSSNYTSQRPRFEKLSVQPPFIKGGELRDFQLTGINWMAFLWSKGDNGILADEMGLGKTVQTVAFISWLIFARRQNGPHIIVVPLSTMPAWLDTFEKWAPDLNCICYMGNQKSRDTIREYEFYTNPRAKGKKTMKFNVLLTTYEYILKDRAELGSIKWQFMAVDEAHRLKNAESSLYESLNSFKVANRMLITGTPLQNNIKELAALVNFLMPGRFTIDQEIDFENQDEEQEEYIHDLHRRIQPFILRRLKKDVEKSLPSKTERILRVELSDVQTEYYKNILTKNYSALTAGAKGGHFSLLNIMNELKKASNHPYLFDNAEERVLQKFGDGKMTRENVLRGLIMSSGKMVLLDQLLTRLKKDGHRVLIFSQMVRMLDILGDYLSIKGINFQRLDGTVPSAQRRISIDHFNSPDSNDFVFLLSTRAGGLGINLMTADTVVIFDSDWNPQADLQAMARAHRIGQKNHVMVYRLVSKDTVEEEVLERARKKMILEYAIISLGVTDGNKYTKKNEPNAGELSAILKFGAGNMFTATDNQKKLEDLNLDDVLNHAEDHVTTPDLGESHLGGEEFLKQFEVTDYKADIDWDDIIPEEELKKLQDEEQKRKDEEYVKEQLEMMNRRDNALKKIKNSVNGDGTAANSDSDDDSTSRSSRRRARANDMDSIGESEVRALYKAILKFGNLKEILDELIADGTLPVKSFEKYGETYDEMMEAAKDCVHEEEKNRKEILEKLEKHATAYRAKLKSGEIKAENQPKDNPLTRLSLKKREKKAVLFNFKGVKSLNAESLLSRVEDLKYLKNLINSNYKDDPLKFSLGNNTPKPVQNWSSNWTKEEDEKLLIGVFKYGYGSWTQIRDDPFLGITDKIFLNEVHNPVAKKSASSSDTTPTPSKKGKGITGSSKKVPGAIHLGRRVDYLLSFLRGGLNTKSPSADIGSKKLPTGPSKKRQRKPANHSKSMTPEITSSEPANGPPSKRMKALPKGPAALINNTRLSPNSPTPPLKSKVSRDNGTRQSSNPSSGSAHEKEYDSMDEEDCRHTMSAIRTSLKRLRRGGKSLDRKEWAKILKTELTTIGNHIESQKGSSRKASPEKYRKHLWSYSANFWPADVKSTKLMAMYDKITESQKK

Sequence of Protein translocase subunit SecA (Escherichia coli (strain K12)) (P10408 whole entry): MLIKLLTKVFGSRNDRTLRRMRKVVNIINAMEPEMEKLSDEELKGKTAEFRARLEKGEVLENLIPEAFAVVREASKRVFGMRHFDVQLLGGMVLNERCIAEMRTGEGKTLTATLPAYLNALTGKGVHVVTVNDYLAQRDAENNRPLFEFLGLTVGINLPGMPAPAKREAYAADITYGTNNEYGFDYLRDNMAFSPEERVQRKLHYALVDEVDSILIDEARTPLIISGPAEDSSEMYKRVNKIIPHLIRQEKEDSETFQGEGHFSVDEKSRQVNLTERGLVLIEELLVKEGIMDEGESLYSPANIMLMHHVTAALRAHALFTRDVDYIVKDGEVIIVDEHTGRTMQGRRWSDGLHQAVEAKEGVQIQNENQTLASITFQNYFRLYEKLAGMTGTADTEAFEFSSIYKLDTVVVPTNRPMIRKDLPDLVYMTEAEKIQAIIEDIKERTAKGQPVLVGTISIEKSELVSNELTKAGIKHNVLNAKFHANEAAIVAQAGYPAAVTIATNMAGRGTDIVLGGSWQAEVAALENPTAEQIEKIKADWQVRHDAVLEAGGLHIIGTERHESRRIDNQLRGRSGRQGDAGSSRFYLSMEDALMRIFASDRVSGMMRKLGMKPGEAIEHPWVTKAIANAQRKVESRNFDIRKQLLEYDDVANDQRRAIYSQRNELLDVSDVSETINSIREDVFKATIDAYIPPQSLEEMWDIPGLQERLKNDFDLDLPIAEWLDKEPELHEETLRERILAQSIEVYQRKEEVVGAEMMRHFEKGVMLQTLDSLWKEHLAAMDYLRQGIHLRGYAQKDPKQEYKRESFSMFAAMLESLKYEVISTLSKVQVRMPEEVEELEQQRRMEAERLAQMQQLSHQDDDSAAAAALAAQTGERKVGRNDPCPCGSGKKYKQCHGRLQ
Sequence of Sialic acid-binding Ig-like lectin 9 (Homo sapiens) (Q9Y336 whole entry): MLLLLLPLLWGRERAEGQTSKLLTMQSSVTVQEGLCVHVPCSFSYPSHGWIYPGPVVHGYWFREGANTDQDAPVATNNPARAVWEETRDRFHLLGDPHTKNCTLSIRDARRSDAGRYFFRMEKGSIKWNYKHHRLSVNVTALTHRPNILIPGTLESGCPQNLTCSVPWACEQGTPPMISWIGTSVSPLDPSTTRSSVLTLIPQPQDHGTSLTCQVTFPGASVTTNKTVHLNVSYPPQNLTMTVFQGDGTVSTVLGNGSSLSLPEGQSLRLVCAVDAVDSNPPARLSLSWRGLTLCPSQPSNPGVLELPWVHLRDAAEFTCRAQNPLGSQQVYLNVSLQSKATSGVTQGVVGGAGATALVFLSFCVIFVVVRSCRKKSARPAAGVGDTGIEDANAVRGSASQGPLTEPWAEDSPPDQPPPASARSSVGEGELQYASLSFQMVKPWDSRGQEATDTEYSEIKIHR

For the compound `CCS(=O)(=O)N1CCOC2(CCCN(c3ccc(C)nn3)C2)C1` (stereo unspecified), the Percent Effect in experiment [1] was -0.413%; in experiment [2], 2.67%; in [3], 3.56%; in experiment [4], 2.28%; with Trypanosoma cruzi, -1.35%; in [5], -48.9%. Also, the Percent Effect in experiment [6] was 6.67%; in the experiment listed under Homo sapiens, -5.88%; in experiment [7], -1.04%; in experiment [8], -2.5%; in [9], 0.0361%.

With `COc1cc(C)sc1C(=O)N1CC(c2cccnc2)C1`, the Percent Effect is -4.73% in experiment [1]; 2.7% in [2]; 4.4% in experiment [3]; -2.39% in [4]; -3.86% in the experiment with Trypanosoma cruzi; -1.91% in experiment [5]. For the same compound, the Percent Effect in experiment [6] was 9.65%; in the experiment listed under Homo sapiens it was -1.77%; in [7] it was 1.59%; in experiment [8], 9.76%; in experiment [9], -1.11%.

Take `CC(=O)N1CCN(c2cc(C3CN(C)CCO3)nc(C)n2)CC1` (stereo unspecified): the Percent Effect in experiment [1] is -3.82%; in experiment [2] it was 12.2%; in experiment [3], 9.39%; in [4], 0.199%; with Trypanosoma cruzi it was -3.36%; in [5], -1.16%. Further, the Percent Effect in [6] was 14.8%; in the experiment filed under Homo sapiens it was 12.3%; in experiment [7], 5.38%; in experiment [8], 14.3%; in [9], -1.64%.

Consider `COc1cc(C(=O)N(Cc2ccc(F)cc2)C2CC2)cc2c1OCCO2`, for which the Percent Effect in experiment [1] is 0.816%; in experiment [2], 7.89%; in experiment [3], 1.68%; in [4] it was -4.56%; in the experiment with Trypanosoma cruzi, 2.43%; in experiment [5], 3.55%. Moreover, the Percent Effect in experiment [6] was 21.2%; in the experiment filed under Homo sapiens it was 36.9%; in experiment [7], 3.19%; in experiment [8], 13%; in [9] it was -3.44%.

As for `CCCn1nc(C2CCNCC2)n(Cc2ccccc2)c1=O`, the Percent Effect in [1] was -2.26%; in experiment [2] it was 13.5%; in experiment [3], -3.97%; in experiment [4] it was 17%; in the experiment on Trypanosoma cruzi it was 7.34%; in experiment [5], -5.71%. Moreover, the Percent Effect in experiment [6] is 10.2%; in the experiment filed under Homo sapiens, 0.924%; in [7] it was 5.82%; in experiment [8] it was 14.6%; in experiment [9], -1.76%.

For `CCOC(=O)CCC(=O)N1CCC(Oc2ccc(C(F)(F)F)cn2)CC1`, the Percent Effect in experiment [1] was -1.66%; in [2], 7.79%; in experiment [3], 4.3%; in experiment [4], 13.1%; with Trypanosoma cruzi, -6.41%; in experiment [5], -1.94%. Also, the Percent Effect was 14.1% in experiment [6]; 20.3% in the experiment filed under Homo sapiens; 3.17% in experiment [7]; 11.5% in experiment [8]; -5.92% in [9].

On to `CCCc1nc(N2Cc3cnn(Cc4ccc(F)cc4)c3C2)no1`, for which the Percent Effect was -3.65% in [1]; 5.33% in experiment [2]; 7.03% in experiment [3]; 2.42% in experiment [4]; -2.04% with Trypanosoma cruzi; 2.6% in experiment [5]. Moreover, the Percent Effect in experiment [6] was 14.1%; in the experiment filed under Homo sapiens, 19.7%; in experiment [7], 4.92%; in experiment [8], 11.1%; in experiment [9], -7.25%.

As for `Cc1cc2cc(C(=O)N[C@@H]3CC[C@@H](N4CCOCC4)[C@@H]3O)ccc2o1`, the Percent Effect in experiment [1] is 1.28%; in [2], 17.6%; in experiment [3], 5.33%; in experiment [4], -5.41%; in the experiment with Trypanosoma cruzi, 2.57%; in experiment [5] it was -0.232%. For the same compound, the Percent Effect in experiment [6] was 13.4%; in the experiment filed under Homo sapiens, 29.4%; in [7] it was 5.38%; in [8] it was 3.9%; in experiment [9], -10.2%.

`Cc1nc(C)n(CC2CCCN(CC(=O)Nc3c(C)n[nH]c3C)C2)n1` (stereo unspecified): the Percent Effect was -1.71% in experiment [1]; 13.2% in experiment [2]; -0.0642% in experiment [3]; 9.58% in [4]; 3.76% with Trypanosoma cruzi; 0.766% in [5]. In addition, the Percent Effect is 8.69% in experiment [6]; -1.17% in the experiment filed under Homo sapiens; 5.39% in experiment [7]; 17.1% in [8]; -9.15% in [9].

For the compound `CS(=O)(=O)NCC1CCCN(Cc2ccc(F)c3cccnc23)C1` (stereo unspecified), the Percent Effect in experiment [1] was -1.47%; in experiment [2] it was 2.6%; in [3] it was -1.1%; in experiment [4] it was 10.8%; in the experiment on Trypanosoma cruzi, -2.06%; in [5], -4.14%. Moreover, the Percent Effect in experiment [6] amounted to 18.5%; in the experiment listed under Homo sapiens it was 16.9%; in experiment [7] it was 5.38%; in experiment [8], 13.6%; in [9], 3.65%.

Consider `CC(=O)Nc1cccc(C(=O)Nc2cnc3n2CCCC3)c1`, for which the Percent Effect was -3.85% in experiment [1]; 4.17% in [2]; -0.344% in experiment [3]; 0.164% in [4]; -1.46% in the experiment with Trypanosoma cruzi; 3.53% in experiment [5]. Further, the Percent Effect is 6.14% in experiment [6]; 17.5% in the experiment filed under Homo sapiens; 4.21% in [7]; 5.13% in [8]; -3.23% in experiment [9].
